# Experimental data from the supplement of paper PMC6555819.
# Assays:
# Test in all cases: PBM binding z-score (relative to random genomic background probes); higher = stronger binding; sequences stand for … in GC…GCGATTGACAGCGTAGAATGAAGG
# [1] = tested on: PPARg:RXRa DBDmut IVT, anti-RXR (DBD mutation: RXRa K156A/R161A, NR concentration 270 nM, RXRa partner concentration 90 nM)
# Outline: (§1)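 Binding z-scores take random background probes as their reference. They come from custom Agilent 4×180K protein-binding microarrays incubated 1 h with ligand-free nuclear receptor dimers, with antibodies against each partner (one per run) detecting binding. Scanned fluorescence was regression-normalized.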
# [2] = tested on: PPARg:RXRa IVT, anti-PPARg (NR concentration 270 nM, RXRa partner concentration 90 nM)
# Outline: as §1
# [3] = tested on: PPARg DBDmut:RXRa IVT, anti-PPARg (DBD mutation: PPARg1 K132A/R137A, NR concentration 270 nM, RXRa partner concentration 90 nM)
# Outline: as §1
# [4] = tested on: PPARg DBDmut IVT, anti-PPARg (DBD mutation: PPARg1 K132A/R137A, NR concentration 270 nM)
# Outline: as §1
# [5] = tested on: PPARg homodimer (NR concentration 180 nM)
# Outline: as §1
# [6] = tested on: PXR:RXRa (NR concentration 270 nM, RXRa partner concentration 90 nM)
# Outline: as §1
# [7] = tested on: PXR homodimer (NR concentration 270 nM)
# Outline: as §1
# [8] = tested on: RARa:RXR (NR concentration 270 nM, RXRa partner concentration 90 nM)
# Outline: as §1
# [9] = tested on: RARa homodimer (NR concentration 270 nM)
# Outline: as §1
# [10] = tested on: RARb:RXRa (NR concentration 270 nM, RXRa partner concentration 90 nM)
# Outline: as §1
Sequence,PBM binding z-score [1],PBM binding z-score [2],PBM binding z-score [3],PBM binding z-score [4],PBM binding z-score [5],PBM binding z-score [6],PBM binding z-score [7],PBM binding z-score [8],PBM binding z-score [9],PBM binding z-score [10]
CTCGAAAGGTCGGTTGAGGAGAGTATACGGATAA,-0.459,0.102,1.01,-0.0822,0.421,1.09,0.356,2.15,-0.00538,2.87
TCTGCTAGGTCAACGAAGGTCAGCTAATCTGCTA,4.15,4.53,0.834,0.313,3.51,5.64,0.241,4.51,0.797,4.95
CTACCAAGGTAAACAAGGTCGTTGATTACTATTC,1.19,0.986,-0.194,0.206,0.169,2.25,1.6,1.75,0.382,0.851
ATCGAAAGGTCGACGAGGTCAGTATACACCGTTT,1.29,2.59,1.42,0.928,2.73,5.77,9.23,5.2,1.54,4.56
ATACCACGGTGATCGTGAGGTCGTTGATACTAAC,-0.0691,0.808,0.255,0.824,0.823,1.6,0.891,1.57,0.137,0.885
CCTCGGAGGACAACAAGAGGTCAGAGCTGCCAGA,-0.155,0.669,-1.24,-1.03,1.86,3.04,0.241,3.4,0.861,3.18
ACTTACGGGTCAACGAGTTTATAGCACGCGTATA,3.67,3.98,1.94,1.27,1.4,5.9,9.25,4.24,0.513,4.14
ATCTCTAGGTAAAGATAGTACAGTGAATGCAAAT,1.46,1.59,1.31,1.08,1.02,0.0817,0.418,0.0539,1.54,0.0238
TCTTGTACATCAACAGGAGGTTAAGAAAGATCGA,1.52,0.927,1.32,1.51,-0.544,0.873,0.161,1.09,0.409,0.66
CAAACTAGGTCAAGAGTTCAAAGTCCGCTTCCCG,8.53,8.57,5.05,5.84,7.86,6.27,10.5,6.61,2.65,4.74
CCTCGGAGGACAACAGGAGGTCAGAGCTGCCAGA,0.299,0.564,-0.994,-1.03,1.72,2.02,0.105,2.3,0.364,2.84
CAGACTAGGTCACCGGAAGGTCAAAGTCCGCATG,7.28,7.61,0.753,0.84,6.86,5.81,1.7,6.81,2.04,5.34
TGAATGAGGTTATAAGATCAGGGGACGTTGCAAA,1.5,1.82,0.706,0.291,0.361,0.901,0.3,1.58,0.169,1.43
ATCTCTTGGTAAAGATAGTTCAGTGAATGCAAAT,-0.0767,0.448,0.845,1.88,0.879,0.78,0.85,0.962,0.477,0.724
CGAACTAGGTCAAGGACAATGAATCTCCGCACGC,8.3,8.44,2.51,1.02,2.03,1.31,0.478,1.99,-0.186,3.99
TAGCCGAGGTCAGATCGGGCCAGTATACGCTATA,0.468,2.23,0.311,-0.734,1.19,4.38,-0.437,3.81,-0.0454,4.42
ATACCAAGGCGATCGTGAGGTCGTTGATACTAAC,-0.138,-0.0368,-0.877,-0.313,-0.138,1.3,0.728,1.12,0.128,0.341
GCTGCTAGATCAGGTTGGTCAGCTAACGGGTACG,-0.422,-0.787,-0.302,-0.87,-0.314,-0.686,-0.557,-0.344,-1.48,-0.392
AGAATGAGGTTACCAAAGAACAGGGAAACGCTTG,3.61,3.21,0.635,0.163,0.531,1.06,0.0622,1.64,0.0488,2.11
AGAACGAGGGCAATGAGTTGTTAGCACGGGTGGC,3.51,2.66,0.326,-0.308,-0.355,0.859,1.26,0.0367,-0.253,2.13
CCAACTAGGTCATCCAGGACAGTGAATACATTGA,7.67,7.53,1.61,1.62,2.3,1.94,1.63,2.35,1.24,3.89
CCTACTGGGCCATTCAGAGGTCATTTATCATATG,3.98,4.38,1.61,0.342,2.27,4.91,2.24,4.44,0.704,2.79
TCGATTAGGTTAGTCGGGGCATTCAGCCAACATA,2.2,0.996,0.0217,-0.0761,0.302,0.39,0.0297,0.45,-0.0114,0.705
ACTATTAGTTGAGACGAGGGCAACCCATAGGTTG,0.0223,0.455,0.5,0.77,0.831,1.31,0.412,0.966,0.536,1.07
